HCV inh: qHTS Assay for Inhibitors of Hepatitis C Virus (HCV). AID 651820, 2012. Potency, µM (titrated, usually from 41.8 µM), inactives show top-dose activity change, negative = inhibition, usual class: inhibitors. Huh7.5.1 HCVcc-Cre infection, luciferase reporter, 44 h. 340,000 compounds, 3.4% hits; note: potency is the fitted concentration of half-maximal effect
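Infectious HCVcc-Cre (~0.5 moi) was added to cells just after compound, with cells seeded 4 h earlier at 1,000 per well. Luciferase activity after 44 h culture reported infection; substrate was incubated 15 min at room temperature before reading.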
HCMV inh: qHTS Assay for inhibitors of the human cytomegalovirus (HCMV). 410,000 compounds, 4.5% hits. activity change, negative = inhibition, % at 57.5 µM. HFF cells, HCMV-luciferase reporter, 72 h; active compounds read low. AID 1259415, 2018; in the data active = activity change below about -60%; inconclusive = no clear call, values can overlap the other calls; inactive = above about -39%
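Inhibition of viral replication was scored as loss of reporter luminescence in HFFs infected with HCMV-luciferase (MOI 1 PFU/cell) for 72 h; compounds tested at 2 doses, normalized to buffer and Salinomycin controls.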
Pf growth 96h: Primary qHTS for delayed death inhibitors of the malarial parasite plastid, 96 hour incubation; Potency, µM (series often up to 28.7 µM), inactives show top-dose activity change, negative = inhibition, actives largely listed as inhibitors; P. falciparum luciferase reporter growth, 96 h; 320,000 compounds, 6.9% hits; note: potency is the fitted concentration of half-maximal effect
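Erythrocytes infected with luciferase-expressing P. falciparum were dispensed at 2% hematocrit and 0.05% parasitemia (final), then incubated with compounds 96 hours at 37 C in 5% CO2. Luminescence after detection reagent addition reported growth.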
Pf growth 48h: Primary qHTS for delayed death inhibitors of the malarial parasite plastid, 48 hour incubation | P. falciparum luciferase growth in erythrocytes, 48 h | AID 504832, 2011 | Potency, µM (doses to about 28.7 µM), for inactives: top-dose activity change, negative = inhibition, most hits filed as inhibitors | 310,000 compounds, 5.9% hits; note: potency is the fitted concentration of half-maximal effect
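In quantitative HTS format, infected erythrocytes bearing luciferase-reporter parasites were treated for a single generation at 37 C. Luminescence after adding detection reagent served as the growth measure.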
An asterisk follows results filed as active; ? = inconclusive; . = no result shown; [ ] = another dose, or the depositor's remark. Only some compounds are listed: those with a hit (about 13% of all), similar ones and a draw of the others. Unless noted, calls come from the whole dose curve; as a rule, active = well fitted inhibition curve with a large enough effect; inconclusive = small, poorly fitted or top-dose-only effect, or another doubt; inactive = no such curve, though single readings can be large or run the other way. % is set by controls: 0 for no effect and ±100 for the full control effect.

SMILES	HCV inh	HCMV inh	Pf growth 96h	Pf growth 48h
O=C(Nc1ccc(Cl)c(Cl)c1)N1N=CCC1c1ccccc1 (configuration not stated)	10µM*	-66*	?	-1%
CCOC(=O)C1(Cc2ccccc2C)CCCN(C(=O)c2ccc3nccnc3c2)C1 (configuration not stated)	-6%	-9	-23%	13µM*
O=C(COC(=O)c1ccc2[nH]c3c(c2c1)CCCC3)Nc1ccccc1Cl	?	18	?	?
COCCn1c(C)cc(O)c(C(c2ccc(OC)cc2)N2CCN(c3ccccc3)CC2)c1=O (configuration not stated)	.	-12	.	.
O=C1[C@@H]2Cc3c([nH]c4ccccc34)C(c3ccccc3)N2C(=O)CN1C1CCN(Cc2ccccc2)CC1 (some centres not stated)	-19%	-76*	0.74µM*	9%[0.00184 µM]
O=C(NC(c1ccccc1)c1ccc2ccccc2n1)C1CCN(Cc2ccc(Cl)c(Cl)c2)CC1 (configuration not stated)	.	66	.	.
C=C(NC(=O)C(=C)NC(=O)c1csc(C2=N[C@@H]3c4csc(n4)[C@@H]4NC(=O)c5csc(n5)[C@@H]([C@](C)(O)[C@H](C)O)NC(=O)[C@@H]5CSC(=N5)/C(=C/C)NC(=O)[C@@H]([C@H](C)O)NC(=O)c5csc(n5)[C@]3(CC2)NC(=O)[C@@H](C)NC(=O)C(=C)NC(=O)[C@@H](C)NC(=O)[C@@H]([C@@H](C)CC)N[C@H]2C=Cc3c([C@H](C)O)cc(nc3[C@@H]2O)C(=O)O[C@H]4C)n1)C(N)=O	.	.	4.1µM*	5.7µM*
S=C1NCN(C2CCCCC2)CN1CCc1ccccc1	-1%	-37	1.9µM*	4.7µM*
Cc1cc(C)cc(N2C(=O)CN(Cc3sccc3C)C2=S)c1	5%	?	?	9.3µM*
COc1cccc(NS(=O)(=O)c2ccc3[nH]cc(C(=O)NCCc4ccc(C)cc4)c(=O)c3c2)c1	.	-5	12µM*	?
CCOC(=O)c1ccc(NC(=O)CN2c3ccccc3S(=O)(=O)c3ccccc32)cc1	.	8	.	.
COc1cc(NC(=O)CCCc2nnc3n(CC(C)C)c(=O)c4sccc4n23)cc(OC)c1	.	-36	.	.
Cc1ccc(NC(=O)CC2Oc3ccc(C)cc3NC2=O)cc1 (configuration not stated)	3%	-19	305%	.
Cc1ccc(NC(=O)c2cnn3c(C(F)F)cc(-c4ccccc4)nc23)c(C)c1	.	-34	.	.
C#CCOCCOCCOCCNc1nc(N2CCN(C(=O)[C@H](CCC(=O)O)n3cc(C(N)[C@H](C)CC)nn3)CC2)nc(N2CCN(C(=O)[C@H](Cc3ccc(O)cc3)n3cc(C(N)[C@H](C)CC)nn3)CC2)n1 (some centres not stated)	5%	.	7%	0%
CC(C)c1ccc(NCCC(=O)c2ccc(Br)cc2)cc1	12%	-31	9.3µM*	1%
CCc1cccc(NC(=O)CSc2nc3ccccc3nc2N2CCCCC2)c1	.	-80*	.	.
O=C(c1cc(Sc2ccc(Cl)cc2)nc2ccccc12)N1CCN(c2ccccn2)CC1	?	-32	57%	12µM*
N#Cc1cc(-c2ccccc2)c[nH]c1=O	2%	4	49%	7%
CCCNC(=O)N(C)C[C@@H]1Oc2cc(C#CC(C)(C)O)ccc2S(=O)(=O)N([C@H](C)CO)C[C@H]1C	.	20	.	.
CSc1ccc(CN2CCC2(C)C(=O)Nc2cnc3ccccc3c2)cc1 (configuration not stated)	.	-9	.	.
CC1(c2cc([N+](=O)[O-])cc([N+](=O)[O-])c2)CC(C)(C)N(C(=O)c2ccccc2)c2ccccc21 (configuration not stated)	?	2	4%	2.3µM*
COc1cccc(Cn2c(=O)ccc3ccccc32)c1	-1%	-81*	108%	34%
Cn1c(=O)c2cc(NC(=S)NCc3ccccc3F)ccc2n1Cc1cccc(C(F)(F)F)c1	.	-69*	.	.
O=C(CSc1ncc(-c2ccccc2)[nH]1)Nc1cccc(C(F)(F)F)c1	.	-34	.	.
SMILES	HCV inh	HCMV inh	Pf growth 96h	Pf growth 48h
COc1ccc(-n2nc3c(N4CCCC(C(=O)NCc5ccc(C)cc5)C4)nnc(C)c3c2C)cc1 (configuration not stated)	.	-72*	.	.
Cc1ccc(O)c(NC(=O)c2cccc(S(=O)(=O)N3CCCCC3)c2)c1	11µM*	-25	.	?
c1ccc(-c2noc(-c3ccc4c(c3)OCO4)n2)nc1	?	-81*	.	-34%
CCn1cc(C(=O)NCCc2ccccc2)c(=O)c2cc(F)c(N3CCN(C)CC3)cc21	10µM*	35	?	10µM*
COc1ccc(C(=O)/C=C2/Sc3cc4c(cc3N2C)OCO4)cc1	?	52	2.1µM*	28%
CCN1CCN(C(=O)c2cnn(-c3ccc(F)cc3)c2-n2cccc2)CC1	.	13	.	.
COC(=O)c1scc(-c2ccc(C)cc2)c1S(=O)(=O)Nc1cccc(C(F)(F)F)c1	.	0	.	.
Cc1ccc(NC(=O)Nc2ccc3c(c2)OCO3)c(OC(F)F)c1	-27%	62	7%	76%
Cc1c(C)c2cc(Cl)c(OCC(=O)NCCCN3CCCC3=O)cc2oc1=O	.	-11	.	.
CCCCN(C)c1c(C)nc2ccc(C(=O)N(CC)CCN(C)C)cn12	.	38	.	.
Cn1c(=O)[nH]c(=O)c2c1nc(CN1CCN(c3ccc(F)cc3)CC1)n2CCc1ccccc1	0%	.	10µM*	?
Cc1ccc(C)c(S(=O)(=O)c2nnn3c2nc(NCc2ccc4c(c2)OCO4)c2sccc23)c1	.	-79*	.	.
O=C(O)CC(Sc1ccc(Cl)cc1)C(=O)Nc1ccccc1 (configuration not stated)	.	-2	.	.
COc1cc(/C=C2/SC(=O)NC2=O)ccc1OC(=O)c1ccco1	2%	63	?	1%
COC(=O)C1=C(C)N(Cc2ccccc2)C(=NCc2cc(OC)c(OC)c(OC)c2)N[C@H]1c1ccccc1	23%	.	?	?
NC(=O)CCCCC1CCSS1 (configuration not stated)	.	.	11µM*	?
O=C1C=C(c2ccccc2)C[C@H](c2cccs2)[C@H]1n1nnc([N+](=O)[O-])n1	?	?	8.3µM*	1.9µM*
COc1ccc(S(=O)(=O)N2CCOCC2)cc1NC(=O)c1cccc2c(=O)c(C)c(-c3ccccc3)oc12	?	11	2.1µM*	5.2µM*
O=C(O)c1cccc(NC(=O)c2cc(NC(=O)c3ccccc3)cc(NC(=O)c3ccccc3)c2)c1	3%	-3	8.3µM*	40%
CCN(Cc1ccncc1)Cc1nc(CC2CC2)no1	15%	-60*	44%	-5%
CCN(C(=O)Cn1cc(S(=O)(=O)Cc2ccccc2Cl)c2ccccc21)c1ccccc1	.	0	.	.
CCOc1ccccc1CNC(=O)c1cc2oc3ccccc3c2n1CC	?	-70*	1.2µM*	.
CCOC(=O)Cn1c(C2CC(=O)N(c3ccc(C)cc3)C2)nc2ccccc21 (configuration not stated)	.	-2	.	.
Cc1nn(C(=O)c2ccccc2)c(C)c1Sc1ccc(Cl)cc1	.	-74*	.	.
COC(=O)c1ccccc1NC(=O)Cn1c(=O)n(CCC(=O)NCc2ccc3c(c2)OCO3)c(=O)c2ccccc21	.	26	.	.
O=C(NCc1ccc2c(c1)OCO2)c1ccc2c(c1)C(=O)N(Cc1cccnc1)C2=O	14%	-9	?	10%
COc1ccc(NC(=O)CCS(=O)(=O)c2ccccc2Cl)cc1S(=O)(=O)Nc1ccc(Cl)cc1	13µM*	-21	-1%	-15%
